The record followed here is PubChem BioAssay (NCATS).

Where “and” joins values, the source holds several entries; their conditions need not be identical. Identical values can stand only once. Unmarked numbers belong to inactive results. Inconclusive results are not listed. Calls of active or inactive are those of the source. Unless noted, calls come from the whole dose curve; as a rule, active = well fitted inhibition curve with a large enough effect; inconclusive = small, poorly fitted or top-dose-only effect; inactive = flat fitted curve, though single readings scatter. Where a SMILES comes first, the peptide text is derived from it. Bridges are numbered along the chain shown (N, C = ends). [ ]: non-standard residue; d: D form. The star is where a group is joined. X2 = CC[C@H](C)CCCCC(=O)*; Dab = NCC[C@H](N)C(=O)O

Assay [1] can be described thus: Drug repurposing screens with cells derived from glioblastoma tumor samples (AID 1345199). For activity, negative = cell killing: % is set by controls: 0 for no effect and ±100 for the full control effect. Note: nearly all actives have a fitted effect of over 40% in size. Note: potency is the fitted concentration of half-maximal effect. The conditions noted are these: GBM patient neurospheres viability, ATP luminescence, 48 h. Put shortly: (§1)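 Four patient lines of CD133+ GBM neurospheres were screened at several concentrations; hits were retested in those lines plus three slower-growing GBM lines, using 48-hour treatment and ATP-based viability.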

Assay [2] deals with astro (control astrocytes). Described as above. The conditions noted are these: viability, ATP luminescence, 48 h; series mostly up to 45.9 µM. The gist of the method: as §1
Assay [3] has as its target Nuclear receptor subfamily 1 group I member 2 (Rattus norvegicus) (UniProt Q9R1A7). Briefly: qHTS assay for small molecule activators of the rat pregnane X receptor (rPXR) signaling pathway (AID 651751; call rule not given here; note: 0% is about no effect). Particulars: rPXR reporter cells, luciferase (One-Glo), 24 h.
A short description of assay [4]: qHTS assay for small molecule activators of the human pregnane X receptor (PXR) signaling pathway (AID 720659; call rule not given here; note: 0% is about no effect). Particulars: DPX-2 HepG2 CYP3A4-luciferase, 24 h; series mostly up to 92.3 µM. A general note: qHTS replaces the single test concentration by a dilution series.
[5] abbreviates: at 45.9 µM (top of the series), tumour line B.
[6] abbreviates: at 45.9 µM (top of the series), tumour line D.
[7] abbreviates: at 46 µM (top of the series), tumour line A.
The mark [8] stands for this setting: at 46.1 µM (top of the series), tumour line C.

Nuclear receptor subfamily 1 group I member 2 (Rattus norvegicus), sequence (Q9R1A7 whole entry, looked up): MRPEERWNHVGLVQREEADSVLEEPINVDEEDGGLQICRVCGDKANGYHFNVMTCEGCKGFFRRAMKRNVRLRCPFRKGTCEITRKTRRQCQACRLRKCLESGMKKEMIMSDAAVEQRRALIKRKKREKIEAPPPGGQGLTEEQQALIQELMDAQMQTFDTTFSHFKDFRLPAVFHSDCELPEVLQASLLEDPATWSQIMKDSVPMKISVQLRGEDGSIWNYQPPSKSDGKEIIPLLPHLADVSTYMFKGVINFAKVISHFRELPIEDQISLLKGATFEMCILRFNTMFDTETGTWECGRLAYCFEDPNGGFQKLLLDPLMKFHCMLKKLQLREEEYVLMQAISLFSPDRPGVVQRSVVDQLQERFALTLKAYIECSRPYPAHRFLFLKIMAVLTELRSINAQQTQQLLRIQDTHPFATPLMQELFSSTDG

Take `COc1ccc(C(=O)CCC(=O)O)c2ccccc12`: the activity, negative = cell killing in assay [1] (setting [5]) was 0.841%; in assay [1] (setting [6]), 1.24%; in assay [1] (setting [7]), -50.8%; in assay [1] (setting [8]), -26.3%. Besides, in assay [2], the Potency result is “inactive”.

Take `CC[C@@H](C)[C@H](N)C(=O)O`: the activity, negative = cell killing in assay [1] (setting [5]) was -5.93%; in assay [1] (setting [6]) it was -17.3%; in assay [1] (setting [7]), -37.7%; in assay [1] (setting [8]) it was -13.6%. For the same compound, the Potency entry in assay [2] is “inactive”.

Regarding `OB(O)O`, the activity, negative = cell killing in assay [1] (setting [5]) is -12.9%; in assay [1] (setting [6]), -13.8%; in assay [1] (setting [7]) it was -26.5%; in assay [1] (setting [8]) it was 5.29%. In addition, in assay [2], the Potency result is “inactive”. Further, in assay [3], the max response was 1.69% and 5.36%. Further, the compound was classed as inactive in assay [4].

As to `c1ccc2ccccc2c1`, the activity, negative = cell killing in assay [1] (setting [5]) was -9.97%; in assay [1] (setting [6]), 9.45%; in assay [1] (setting [7]) it was -4.53%; in assay [1] (setting [8]), -18.3%. In assay [2], the Potency entry was “inactive”. In assay [3], the max response was -1.58% and 3.23%.

`Nc1ncnc2c1ncn2[C@H]1CC[C@@H](CO)O1`: the activity, negative = cell killing in assay [1] (setting [5]) was -7.29%; in assay [1] (setting [6]), -3.43%; in assay [1] (setting [7]), -28.3%; in assay [1] (setting [8]), -20.8%. Besides, the Potency result in assay [2] was “inactive”. The max response in assay [3] was -2.84% and -0.199%. Further, the call in assay [4] was inactive.

For the compound `CCOC(C)OCC`, the activity, negative = cell killing is -4.71% in assay [1] (setting [5]), -10.7% in assay [1] (setting [6]), -12.1% in assay [1] (setting [7]) and -14.4% in assay [1] (setting [8]). Also, in assay [2], the Potency result was “inactive”. Also, in assay [3], the max response is 0.058%. The compound was called inactive in assay [4].

As for `NC(N)=O`, the activity, negative = cell killing in assay [1] (setting [5]) is -9.26%; in assay [1] (setting [6]), -11.1%; in assay [1] (setting [7]), -23.3%; in assay [1] (setting [8]) it was 7.05%. Moreover, in assay [2], the Potency result is “inactive”. In addition, the max response in assay [3] was 3.1%. Further, the outcome in assay [4] was inactive.

For `COC(=O)c1ccccc1O`, the activity, negative = cell killing in assay [1] (setting [5]) was -5.99%; in assay [1] (setting [6]), -6.33%; in assay [1] (setting [7]), -21.5%; in assay [1] (setting [8]), 12.1%. Further, in assay [2], the Potency result is “inactive”. Further, the max response in assay [3] is -2.2% and 1.51%.

In the case of `CC1=CCC2CC1C2(C)C` (stereo unspecified), the activity, negative = cell killing was -2.1% in assay [1] (setting [5]), 2.05% in assay [1] (setting [6]), -19.4% in assay [1] (setting [7]) and 11.1% in assay [1] (setting [8]). In assay [2], the Potency entry was “inactive”. Further, the max response in assay [3] was 1.07%. Besides, in assay [4], the compound was classed as inactive.

`C=C(C)C1CC=C(C)CC1` (stereo unspecified): the activity, negative = cell killing is -13.3% in assay [1] (setting [5]), -4.33% in assay [1] (setting [6]), -25% in assay [1] (setting [7]) and -2.45% in assay [1] (setting [8]). In assay [2], the Potency result is “inactive”. Also, in assay [3], the max response was 7.4% and -2.46%.

Turning to `Cc1ccc(S(=O)(=O)NCl)cc1`, the activity, negative = cell killing in assay [1] (setting [5]) is -6.22%; in assay [1] (setting [6]), 7.3%; in assay [1] (setting [7]) it was -22.9%; in assay [1] (setting [8]), -11.3%. Also, the Potency entry in assay [2] was “inactive”. Further, in assay [3], the max response is -0.198%. Further, the compound was called inactive in assay [4].

For `CC[C@H](C)CCCCC(=O)N[C@@H](CCN)C(=O)N[C@H](C(=O)N[C@@H](CCN)C(=O)N[C@H]1CCNC(=O)[C@@H]([C@H](C)O)NC(=O)[C@H](CCN)NC(=O)[C@H](CCN)NC(=O)[C@H](CC(C)C)NC(=O)[C@@H](CC(C)C)NC(=O)[C@H](CCN)NC1=O)[C@@H](C)O` (X2-[Dab]T[Dab][Dab][Dab][dL]L[Dab][Dab][dT]; lactam 4-C), the activity, negative = cell killing in assay [1] (at 20 µM (top of the series), tumour line C) is 7.06%; in assay [1] (at 21.2 µM (top of the series), tumour line B), -0.409%; in assay [1] (at 21.2 µM (top of the series), tumour line D), -6.08%; in assay [1] (at 21.3 µM (top of the series), tumour line A), -17.3%. Further, the Potency result in assay [2] is “inactive”.

For `C[C@H](CCC(=O)O)[C@H]1CC[C@H]2[C@@H]3[C@H](O)C[C@@H]4C[C@H](O)CC[C@]4(C)[C@H]3C[C@H](O)[C@]12C`, the activity, negative = cell killing in assay [1] (setting [5]) was -1.15%; in assay [1] (setting [6]), 1.82%; in assay [1] (setting [7]), -16.5%; in assay [1] (setting [8]), -12.6%. For the same compound, the Potency result in assay [2] was “inactive”. Besides, in assay [3], the max response is -1%. Further, the compound was called inactive in assay [4].

Turning to `CCC(C(=O)NC(N)=O)c1ccccc1` (stereo unspecified), the activity, negative = cell killing in assay [1] (setting [5]) was -5.95%; in assay [1] (setting [6]) it was -2.75%; in assay [1] (setting [7]), -8.52%; in assay [1] (setting [8]) it was -14.2%. Moreover, the Potency entry in assay [2] was “inactive”.

`CCCCC`: the activity, negative = cell killing is -6.65% in assay [1] (setting [5]), -7.88% in assay [1] (setting [6]), -21.1% in assay [1] (setting [7]) and 22.7% in assay [1] (setting [8]). Also, the Potency result in assay [2] was “inactive”. For the same compound, the max response in assay [3] is -1.73%. Moreover, the outcome in assay [4] was inactive.

For `C[C@H](CCC(=O)O)[C@H]1CC[C@H]2[C@@H]3CC[C@@H]4C[C@H](O)CC[C@]4(C)[C@H]3C[C@H](O)[C@]12C`, the activity, negative = cell killing in assay [1] (setting [5]) was -4.54%; in assay [1] (setting [6]), 7.18%; in assay [1] (setting [7]), -19.5%; in assay [1] (setting [8]) it was -8.85%. In addition, in assay [2], the Potency result is “inactive”. Further, in assay [3], the max response is -12.5%.

For `OCl`, the activity, negative = cell killing was -3.7% in assay [1] (setting [5]), -8.71% in assay [1] (setting [6]), -24.4% in assay [1] (setting [7]) and -3.94% in assay [1] (setting [8]). Further, the Potency result in assay [2] was “inactive”. Moreover, the max response in assay [3] was -4.49%. For the same compound, the outcome in assay [4] was inactive.

`CC[C@H]1OC(=O)[C@H](C)[C@@H](O[C@H]2C[C@@](C)(OC)[C@@H](O)[C@H](C)O2)[C@H](C)[C@@H](O[C@@H]2O[C@H](C)C[C@H](N(C)C)[C@H]2O)[C@](C)(O)C[C@@H](C)CN(C)[C@H](C)[C@@H](O)[C@]1(C)O`: the activity, negative = cell killing in assay [1] (setting [5]) is -13.7%; in assay [1] (setting [6]), -25.4%; in assay [1] (setting [8]) it was -5.95%. For the same compound, the Potency in assay [1] (tumour line A) is 5.01 µM (active). Moreover, in assay [2], the Potency result is “inactive”. The max response in assay [3] is -1.6%. Further, the result in assay [4] was inactive.

Take `OCC(O)CO`: the activity, negative = cell killing in assay [1] (setting [5]) is -10.1%; in assay [1] (setting [6]) it was -10.7%; in assay [1] (setting [7]), -18.9%; in assay [1] (setting [8]), 6.43%. Also, the Potency result in assay [2] is “inactive”. Moreover, the max response in assay [3] was -2.39% and -3.75%. Besides, the result in assay [4] was inactive.
